USP17 block = inhibitors of human USP17 deubiquitinase. actives 6.5% (n = 47,000). purified USP17, Ub-rhodamine cleavage fluorescence, 3 h. inhibition, % at 50 µM. A8MUK1. AID 1645855
USP28 block = inhibitors of human USP28 deubiquitinase; inhibition, % at 25 µM; Q96RU2; AID 1645857; purified USP28, Ub-rhodamine cleavage fluorescence, 30 min; actives 3% (n = 47,000)
USP8 inh = blocks human USP8 ubiquitin-rhodamine cleavage | P40818 | purified USP8, Ub-rhodamine cleavage fluorescence, 30 min | inhibition, % at 20 µM | actives 4.2% (n = 47,000) | AID 1645853
Target sequence (P40818 whole entry, looked up): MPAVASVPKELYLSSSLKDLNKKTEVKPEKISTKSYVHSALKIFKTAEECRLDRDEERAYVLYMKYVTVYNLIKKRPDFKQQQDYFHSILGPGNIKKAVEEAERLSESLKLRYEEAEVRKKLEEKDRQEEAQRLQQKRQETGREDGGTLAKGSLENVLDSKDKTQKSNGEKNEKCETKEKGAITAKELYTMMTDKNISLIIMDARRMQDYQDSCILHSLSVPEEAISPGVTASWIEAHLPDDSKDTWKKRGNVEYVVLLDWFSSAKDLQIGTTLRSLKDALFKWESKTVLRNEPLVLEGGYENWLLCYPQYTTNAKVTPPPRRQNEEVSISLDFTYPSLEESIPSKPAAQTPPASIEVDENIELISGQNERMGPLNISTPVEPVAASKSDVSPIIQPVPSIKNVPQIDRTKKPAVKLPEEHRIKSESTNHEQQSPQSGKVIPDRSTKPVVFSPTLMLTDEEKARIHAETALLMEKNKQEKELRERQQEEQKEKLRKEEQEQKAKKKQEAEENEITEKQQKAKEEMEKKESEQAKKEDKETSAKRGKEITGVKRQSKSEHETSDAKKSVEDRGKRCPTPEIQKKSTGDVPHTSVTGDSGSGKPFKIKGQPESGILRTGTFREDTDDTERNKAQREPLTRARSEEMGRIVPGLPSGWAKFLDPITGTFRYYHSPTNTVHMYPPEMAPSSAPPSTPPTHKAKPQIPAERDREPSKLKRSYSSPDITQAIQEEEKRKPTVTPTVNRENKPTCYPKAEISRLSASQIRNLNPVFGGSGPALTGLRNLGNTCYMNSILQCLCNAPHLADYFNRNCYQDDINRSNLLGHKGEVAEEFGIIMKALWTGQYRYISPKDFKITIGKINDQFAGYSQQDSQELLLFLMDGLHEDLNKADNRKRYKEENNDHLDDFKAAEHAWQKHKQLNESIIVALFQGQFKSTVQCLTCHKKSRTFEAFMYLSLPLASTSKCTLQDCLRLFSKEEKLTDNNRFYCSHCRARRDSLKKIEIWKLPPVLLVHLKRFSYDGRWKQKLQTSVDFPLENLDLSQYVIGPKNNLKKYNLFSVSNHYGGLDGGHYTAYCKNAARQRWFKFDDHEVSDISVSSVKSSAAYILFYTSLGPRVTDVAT
USP30 inh = blocks human USP30 ubiquitin-rhodamine cleavage. Q70CQ3. purified USP30, Ub-rhodamine cleavage fluorescence. inhibition, % at 25 µM. actives 5.3% (n = 47,000)
Numbers stand for hits; n = inactive; x = no result given. Shown are actives, neighbours in structure and some others; about 13% of the full set was active somewhere. Rule as the data show it: active = inhibition above about 30%; inactive = the rest.

SMILES	USP17 block	USP28 block	USP8 inh	USP30 inh
Cc1c(C(=O)NCCCN2CCOCC2)oc2ccc3c(c12)C(=O)CC(C)(c1ccc(Cl)cc1)O3 (stereo unspecified)	n	42	n	n
CN1[C@@H](CCC(=O)N2CCC(O)CC2)CNC(=O)[C@@H]2[C@H]1CCN2Cc1ccc(O)cc1	n	43	66	55
Cc1ccc(-c2ccc(C#N)c(SCc3ccccc3)n2)cc1	n	n	n	n
COc1cccc2sc(N(CCCN(C)C)C(=O)c3ccco3)nc12	n	n	n	n
Cc1ccccc1C(=O)NCC1(O)CCOc2ccccc21 (stereo unspecified)	n	n	n	n
CCC(CC)C(=O)N1CCC(c2nc3c(nnn3Cc3ccc(C)cc3)c(=O)[nH]2)CC1	n	n	n	n
O=C(COc1ccc(Cl)cc1)N1CCc2[nH]nc(-c3ccc(Cl)cc3)c2C1	n	n	n	33
C[C@@H](C(=O)Nc1ccc2c(c1)OCO2)n1c(=O)[nH]c2ccccc2c1=O	n	n	85	n
COc1ccc(COc2ccc3c(C)c(CC(=O)N4CC[C@@]5(O)CCCC[C@H]5C4)c(=O)oc3c2)cc1	46	n	34	52
Cc1cc2nc(Oc3cccnc3)c3ccccc3n2n1	n	n	n	n
Cc1cc2cc(CNC(=O)c3ccccc3C(=O)O)ccc2n1C	n	n	56	n
CCS(=O)(=O)N1CC(=O)N(c2ccc(F)cc2)C(C)(C(=O)NCc2ccccc2)C1 (stereo unspecified)	n	n	n	n
COc1ccccc1NC(=O)c1cnc2c(c1)c(=O)n(C)c(=O)n2-c1ccccc1	n	n	n	n
COc1cccc(Nc2nc3c(S(=O)(=O)c4ccccc4)nnn3c3ccccc23)c1	85	x	38	x
Cc1cc2n(n1)CCCN2C(=O)CCC(=O)N1CCN(c2cc(Cl)ccc2C)CC1	n	n	n	n
CC(=O)Nc1ccc2nc(NC(=O)C34CC5CC(CC(C5)C3)C4)sc2c1	37	n	n	n
CCc1cc(C(=O)c2ccc(OC)cc2)c(NC(=O)CSc2nnc(-c3cccs3)n2C)s1	61	x	n	x
CC(=O)Nc1ccc(S(=O)(=O)Nc2cc(-c3ccccc3)nn2C)cc1	n	n	n	n
Cc1nn(-c2ccc(F)cc2)c(C)c1S(=O)(=O)N1CCC(C)CC1	n	n	n	n
O=C(Nc1cccc(Cl)c1)N1C[C@@H]2c3nccn3-c3ccccc3[C@@H]2C1	n	n	n	n
CCn1cc2c(n1)c(=O)n(Cc1ccccc1)c(=O)n2CC(=O)Nc1ccc(OC)cc1	80.4	n	68.3	39.0
CCc1ccc(NC(=O)N2CCC(c3nc(C(=O)N(C)C)c(C)o3)CC2)cc1	n	n	n	n
COc1ccc(C2C3=C(CC(c4ccco4)CC3=O)Nc3ccccc3N2C(=O)C(F)(F)F)cc1 (stereo unspecified)	n	n	n	n
CC(C)(C)NC(=O)N1CCCN(C2CCN(Cc3ccccc3)C2=O)CC1 (stereo unspecified)	n	n	n	n
Cc1cc(N2CC(C)OC2=O)nc(C2CCN(C(=O)OC(C)(C)C)CC2)n1 (stereo unspecified)	n	n	n	35
SMILES	USP17 block	USP28 block	USP8 inh	USP30 inh
COc1ccc2c(C)c(CCC(=O)N3CCN(c4ccccc4)CC3)c(=O)oc2c1	n	n	n	n
COc1cccc(C2C3=C(CC(c4ccc(Cl)cc4)CC3=O)Nc3ccccc3N2C(=O)c2ccccc2)c1 (stereo unspecified)	n	n	n	n
CC(=O)c1ccc(NC(=O)Cc2sc(C)nc2-c2ccc(C)cc2)cc1	n	39.0	n	n
Cc1ccccc1N1CC(c2nnc(NC(=O)Cc3ccc(Cl)cc3)s2)CC1=O (stereo unspecified)	n	n	n	n
O=c1c2cccnc2n(Cc2ccccc2F)c(=O)n1CCc1ccccc1	n	n	n	n
Cc1ccc(NC(=O)CCc2ccc(S(=O)(=O)N3CCOCC3)cc2)c(O)c1	n	n	46.9	n
O=C(NCc1ccccc1Cl)c1ccc(-c2ccc(N3CCCC3)nn2)cc1	42.3	n	n	n
O=C(Oc1ccc(-n2cnnn2)cc1)c1ccc(Br)cc1	n	n	n	n
O=C(COc1ccccc1)Nc1cccn2nc(C3CCC3)nc12	n	n	n	n
c1ccc(-c2nc(-c3nnn(-c4ccccc4)c3-c3ccncc3)no2)cc1	51	n	n	n
COC(=O)c1ccccc1NC(=O)CSc1nc(C)nc2c1oc1ccccc12	45.3	n	n	n
COc1ccc(C(=O)Nc2cc(F)c3nc(N4CCOCC4)ccc3c2)c(OC)c1	73	n	78	n
CN1[C@@H](CCC(=O)N2CCN(c3ccccn3)CC2)CNC(=O)[C@@H]2[C@H]1CCN2Cc1ccc(CO)o1	n	n	n	n
Cc1ccccc1NC(=NS(=O)(=O)c1ccccc1)c1ccc(Cl)cc1	n	44	n	n
Cn1c(=O)c2c(-c3cccc(F)c3)c(Nc3ccccc3)oc2n(C)c1=O	n	39	n	n
CN(C(=O)CSc1nnc(-c2cc3ccccc3n2C)o1)c1ccccc1	n	n	n	52
O=C(Cn1ccc2ccn(Cc3cccnc3)c2c1=O)NC1CCCC1	n	n	n	n
O=[N+]([O-])c1ccc2[nH]cc(S(=O)(=O)Nc3ccc(Cl)cc3)c2c1	n	n	n	n
Cc1c(C(=O)Nc2ccccn2)oc2c(Cl)cccc12	33	n	n	48
Cc1cccc(NC(=O)c2ccc3ccccc3c2)c1	n	n	n	n
Cc1cc(C)c(NC(=O)CCC(=O)N2CCSc3ccccc32)c(C)c1	n	n	n	n
O=[N+]([O-])c1ccc2nc(CSc3nc4ccccc4[nH]3)[nH]c2c1	n	n	n	n
O=C(Cn1cc(S(=O)(=O)Cc2ccccc2)c2ccccc21)NC1CCCCC1	n	n	30	n
Cc1c(OCc2ccccc2)noc1C1CCN(C(=O)CCN)CC1	n	41	n	n
C[C@H](NC(=O)[C@H](Cc1ccccc1)NC(=O)N1CCn2c1nc1ccccc12)C(=O)O	n	n	n	n
SMILES	USP17 block	USP28 block	USP8 inh	USP30 inh
CC(=O)Nc1ccc(C(=O)N2CCN(c3ccc(-c4nc(C)c(C)s4)cn3)CC2)cc1	n	n	n	n
Cn1c(-c2nnc(SCC(=O)Nc3ccccc3F)o2)cc2ccccc21	43	41	n	82
CCOc1ccc(NC(=O)Cn2c(=O)n(Cc3ccncc3)c(=O)c3ncccc32)cc1	n	n	n	n
CC(=O)Nc1ccc2nc(NC(=O)c3cc(C)n(C)n3)sc2c1	n	n	n	n
O=c1[nH]c(C2CCN(S(=O)(=O)c3ccc(S(=O)(=O)NC4CC4)cc3)CC2)nc2c1nnn2Cc1cccc(Cl)c1	n	37.9	n	41.7
Cc1cc(O)cc2oc3cc(O)cc(O)c3c(=O)c12	n	n	n	n
CC1CCN(S(=O)(=O)N2CCCC(C(=O)NCCc3ccc(S(N)(=O)=O)cc3)C2)CC1 (stereo unspecified)	n	n	n	n

Compound activity (PubChem)
